Common to all, as to experiment: NCI-60 one-dose screen, 48 h (100 = growth as untreated, 0 = no growth, -100 = all killed)
Holding throughout (details): 10 µM unless noted

Experiment [1] has as its system RPMI-8226 leukemia.
Experiment [2] has as its system OVCAR-8 ovarian.
Experiment [3] has as its system OVCAR-5 ovarian.
The test system of experiment [4] is OVCAR-4 ovarian.
The subject of experiment [5] is SK-OV-3 ovarian.
In experiment [6] the test system is IGROV1 ovarian.
The test system of experiment [7] is OVCAR-3 ovarian.
The subject of experiment [8] is HS 578T breast.
For experiment [9], the system named is NCI/ADR-RES ovarian.
In experiment [10] the test system is T-47D breast.
For experiment [11], the system named is BT-549 breast.
Experiment [12] relates to MDA-MB-435 melanoma.
The test system of experiment [13] is SW-620 colon.
The subject of experiment [14] is MCF7 breast.
Experiment [15] deals with HCT-116 colon.
The test system of experiment [16] is HCC-2998 colon.
Experiment [17] deals with KM12 colon.

Molecules are shown by their SMILES. About 83,000 compounds went through this panel and 20% of them were active in at least one assay; those are over-represented in the sample as a whole.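 Compound tested at a single concentration for 48 hours in 96-well plates; a percent growth value below 10 was scored as active.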 A number with no mark means an inactive call. Calls of active or inactive are those of the source.

For the compound `COc1cc(C(=O)/C=C/c2c(Cl)nc3sccn23)cc(OC)c1OC`, the growth in experiment [1] was 40.8%; in experiment [2], 85.9%; in experiment [3], 92.6%; in [4], 90.6%; in [5], 83.3%; in [6], 79.8%. In addition, the growth was 64.5% in experiment [7]; 61% in experiment [8]; 81.4% in experiment [9]; 81.3% in experiment [10]; 81.3% in experiment [11]; 72.5% in experiment [12]. For the same compound, the growth in experiment [13] was 65.8%; in [14] it was 54.8%; in experiment [15] it was 52.3%; in experiment [16], 104%; in experiment [17] it was 56.7%.
For `COc1ccc(C2=Nn3c(nnc3-c3cc(Cl)cc(Cl)c3Cl)SC2)cc1`, the growth in experiment [1] is 1.17% (active); in [2], 19.5%; in experiment [3] it was 6.36% (active); in experiment [4], 30.8%; in experiment [5] it was 24.4%; in experiment [6], -11% (active). Further, the growth in [7] was -24.6% (active); in [8], 11.7%; in [9], -20.8% (active); in experiment [10] it was 68.6%; in experiment [11], -31.2% (active); in [12], -46.7% (active). Also, the growth in experiment [13] was 20.2%; in experiment [14], 7.11% (active); in [15], -27% (active); in [16], -57.9% (active); in experiment [17], 6.48% (active).
In the case of `COc1c(B(O)O)cc(C)cc1-c1nc2ccc3[nH]ncc3c2c2c1CCCC2`, the growth in experiment [1] was 35.6%; in experiment [2], 53.3%; in experiment [3], 89.3%; in [4], 102%; in experiment [5], 63.5%; in experiment [6] it was 60.8%. Besides, the growth is 102% in [7]; 18.2% in [8]; 55.7% in experiment [9]; 78.5% in experiment [10]; 24.2% in experiment [11]; 22.5% in experiment [12]. The growth in experiment [13] was 8.73% (active); in experiment [14] it was 54.6%; in experiment [15], 21.3%; in [16] it was 62.9%; in experiment [17], 30.6%.
`CC(=O)c1ccc(Nc2nc(C(C)=O)c(C)s2)cc1`: the growth is 95.1% in experiment [1]; 102% in experiment [2]; 108% in experiment [3]; 94.4% in experiment [4]; 101% in experiment [5]; 98.2% in experiment [6]. Further, the growth in [7] is 99.9%; in [8], 99.5%; in experiment [9] it was 105%; in experiment [10], 92.4%; in experiment [11], 105%; in experiment [12] it was 100%. Besides, the growth was 96.2% in [13]; 83.6% in [14]; 104% in experiment [15]; 98.3% in [16]; 98.5% in experiment [17].
Regarding `Cc1ncc(C(=O)Nc2ccc(CN3CCN(C)CC3)c(C(F)(F)F)c2)cc1C#Cc1ccc(N)nc1`, the growth in experiment [1] is 1.1% (active); in experiment [2], 19.8%; in experiment [3], 10.4%; in experiment [4] it was 12%; in experiment [5], 16.7%; in experiment [6], -25% (active). The growth in [7] is 18.6%; in [8], -20% (active); in experiment [9] it was 9.79% (active); in experiment [10] it was 18.6%; in [11], 15.3%; in [12] it was -59% (active). The growth in experiment [13] is -2.48% (active); in [14] it was 4.46% (active); in [15] it was -31.3% (active); in experiment [16] it was 25.5%; in experiment [17], 2.86% (active).
Take `O=C(CS(=O)c1oc(-c2cccs2)nc1S(=O)(=O)c1ccc(Br)cc1)c1ccccc1` (stereo not drawn): the growth was 91.8% in experiment [1]; 91.4% in experiment [2]; 89.2% in [3]; 75.2% in experiment [4]; 89.8% in [5]; 101% in experiment [6]. The growth in experiment [7] was 103%; in experiment [8], 79.5%; in [9], 93.8%; in [10], 82%; in experiment [11] it was 97%; in experiment [12], 95%. Also, the growth in [13] was 97.7%; in experiment [14], 96.9%; in experiment [15], 86.2%; in [16], 98.6%; in experiment [17], 102%.
Turning to `O=C(Nn1c(NCC(=O)N2c3ccccc3Sc3ccccc32)nnc1-c1ccc(O)cc1)c1ccccc1`, the growth in [1] is 101%; in experiment [2], 104%; in experiment [3], 90.4%; in [4] it was 105%; in [5], 101%; in experiment [6], 102%. The growth is 114% in [7]; 108% in [8]; 93.7% in experiment [9]; 98.9% in experiment [10]; 98.4% in [11]; 102% in experiment [12]. For the same compound, the growth in experiment [13] was 105%; in experiment [14], 108%; in experiment [15], 91.7%; in experiment [16], 91.9%; in experiment [17] it was 104%.
Turning to `Brc1c[n+](Cc2ccc3ccccc3c2)cn1Cc1ccc2ccccc2c1`, the growth was -46.3% (active) in experiment [1]; 8.2% (active) in experiment [2]; 46.8% in [3]; -13.2% (active) in experiment [4]; 34.9% in experiment [5]; -51% (active) in [6]. In addition, the growth in [7] is -4.19% (active); in experiment [8], -7.66% (active); in experiment [9] it was 97.5%; in [10], 6.91% (active); in experiment [11] it was -12.1% (active); in experiment [12] it was -32.1% (active). The growth in experiment [13] was 37.7%; in [14] it was 14.3%; in experiment [15] it was 17%; in experiment [16], -28.5% (active); in experiment [17], -73.5% (active).
As for `O=C(Oc1cccc2ccccc12)Oc1cccc2ccccc12`, the growth in experiment [1] was 113%; in experiment [2], 107%; in experiment [3] it was 103%; in experiment [4], 113%; in [5] it was 102%; in experiment [6] it was 73.6%. The growth in experiment [7] was 79.4%; in experiment [8] it was 106%; in [9], 103%; in experiment [10], 95.1%; in experiment [11], 98.9%; in experiment [12], 115%. Moreover, the growth in experiment [13] is 110%; in experiment [14] it was 107%; in experiment [15], 107%; in experiment [16], 105%; in experiment [17], 97.3%.

Source of the values: PubChem BioAssay (NCI).
